# TDP1 cell noCPT = qHTS for Inhibitors of human tyrosyl-DNA phosphodiesterase 1 (TDP1): qHTS in cells in absence of CPT; Potency, µM (highest dose often 46.2 µM), most hits filed as inhibitors; hit rate 15% among 420,000; DT40 Tdp1-/- hTDP1 cells, no CPT, ATP luminescence, 48 h; also: nearly all actives have a fitted effect of over 55% in size
#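 Seeded 400 DT40-hTDP1 cells/well (vehicle DMSO, no 20 nM CPT); pinned compounds; ≥48 hr at 37 °C; CellTiter-Glo luminescence as viability measure.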
# IL-1B inflam inh = blocks inflammasome-driven IL-1 beta release; hit rate 4.7% among 360,000; activity change, % at 57.5 µM; THP-1 LPS/ATP IL-1B secretion, AlphaLISA, 16 h; active compounds read low; AID 743279; in the data active = activity change below about -50%; inconclusive = mostly about -30% to -49%
#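 THP-1 cells pretreated 1 hr with compounds (up to 57.5 uM final), then stimulated with LPS (250 ng/mL final) plus ATP (1.25 mM final); secreted IL-1B measured by AlphaLISA after 16 hr, decreased signal indicating inhibition.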
# HT1080-NT tox = kills 2HG-producing HT-1080-NT fibrosarcoma cells; Potency, µM (titrated, usually from 46.1 µM), hits mostly cytotoxic; HT-1080-NT fibrosarcoma viability, CellTiter-Glo ATP luminescence, 48 h; hit rate 1.6% among 360,000;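 also: NT is the 2HG producing partner of a matched IDH1 knockdown line; nearly all actives have a fitted effect of over 55% in size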
#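 HT-1080-NT; 750 cells/well; 5% FBS RPMI; 48 h compound, 37 degrees C; CellTiter-Glo luminescence; curve fitting and curve-class assignment.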
# HT1080 IDH1KD tx = toxicity to HT-1080 IDH1 knockdown cells (counter line); HT-1080 IDH1 knockdown viability, ATP luminescence, 48 h; Potency, µM (highest dose often 46.1 µM), most hits filed as cytotoxic; hit rate 2% among 360,000
#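 IDH1KD HT-1080 cells, 750/well, RPMI + 5% FBS; compound pinned after 2 h settling; 48 h, 37 °C; CellTiter-Glo luminescence; % activity normalised to DMSO and no-cell wells; curves fitted, classed by r2 and efficacy.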
# TDP1 cell CPT = DT40-hTDP1 cell growth loss with CPT; chicken DT40 Tdp1-/-;hTDP1 cells + 20 nM CPT, ATP luminescence, 48 h; Potency, µM (highest dose often 46.2 µM), usual class: inhibitors; hit rate 12% among 420,000; also: nearly all actives have a fitted effect of over 55% in size
#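 Cell growth measured by CellTiter-Glo luminescence after a minimum 48 h, 37 C compound exposure with 20 nM CPT in Tdp1-knockout DT40 cells stably expressing hTDP1, seeded 400/well; qHTS titration format.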
# ELG1 repair inh = inhibitors of ELG1-dependent DNA repair in HEK293T cells | HEK293T ELG1-luciferase reporter, luminescence, 16 h; DNA damage induced by 5-fluorouridine | hit rate 2.3% among 330,000 | Potency, µM (highest dose often 46.1 µM), most hits filed as inhibitors | AID 504467; also: nearly all actives have a fitted effect of over 55% in size
#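 Cells (2,000 per well) received 5-fluorouridine plus test compound or DMSO and were incubated 16 hr at 37 °C, 5% CO2. Luciferase activity was read by luminescence 30 min after ONE-Glo addition; signal suppression marked inhibition of damage-induced ELG1 function.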
# Numbers stand for hits; n = inactive; u = inconclusive; x = no result given; [ ] = dose if it differs, or a comment. Only some compounds are listed: those with a hit (about 19% of all), similar ones and a draw of the others. Unless noted, calls follow the shape of the dose curve; as a rule, active = well fitted curve in the direction sought with a large enough effect; inconclusive = small, poorly fitted or top-dose-only effect, or another doubt; inactive = no such curve, though single readings can be large; an effect the other way counts as inactive or inconclusive.
SMILES,TDP1 cell noCPT,IL-1B inflam inh,HT1080-NT tox,HT1080 IDH1KD tx,TDP1 cell CPT,ELG1 repair inh
CC(C)C(=O)NC(=S)Nc1ccccc1N1CCN(C(=O)c2ccc(Cl)cc2)CC1,16µM,n,n,n,u,u
CCOC(=O)c1cccc(NC(=O)CCc2c(C)nn(-c3ccc(N4CCCC4)nn3)c2C)c1,21µM,x,x,x,u,x
Clc1ccc(-n2nnnc2Sc2ncnc3sccc23)cc1,1.8µM,-120,21µM,u,2.3µM,x
O=C(NCc1ccccc1)c1cc(C2CCCN(C(=O)C3CC3)C2)on1 (stereo unspecified),n,n,n,n,n,x
CC1CCc2c(sc3nc(SCC(=O)NCc4ccco4)nc(N)c23)C1 (stereo unspecified),13µM,n,u,u,18µM,n
O=C(Cc1ccc(Cl)cc1)Nc1ccc(C(=O)N2CCOCC2)cc1,n,n,n,n,n,n
COc1ccc2[nH]c(CN3CCN(C(C)C)C(CCO)C3)c(C)c2c1 (stereo unspecified),n,n,n,n,n,n
O=C(Nc1ccc2nn(-c3ccc(Cl)cc3)nc2c1)c1cc2ccccc2o1,n,x,x,x,n,x
COc1ccc(NC(=S)N(CCN2CCOCC2)Cc2cc3cc4c(cc3[nH]c2=O)OCCO4)cc1,n,-61,n,n,u,n
COc1ccc(OC)c(NC(=O)NCc2cccnc2)c1,n,n,n,n,n,n
Cc1ccccc1NC(=O)Nc1nnc(N(C)Cc2ccccc2)s1,16.4µM,x,x,x,u,x
C=CCOc1ccc(/C=C2\SC(=S)N(NS(=O)(=O)c3ccccc3)C2=O)cc1,n,n,n,n,n,n
CCN(C(=O)CCS(=O)(=O)c1ccc2c(c1)oc(=O)n2C)c1ccc(OC)cc1,n,n,n,n,n,n
COc1ccc(-c2csc(NC(=S)NC(=O)c3ccco3)n2)cc1Br,2.91µM,n,n,n,10.3µM,n
NS(=O)(=O)c1ccc(N/N=C/c2ccc(C(=O)O)cc2)c([N+](=O)[O-])c1,n,n,n,n,n,n
CCn1c(C)nc2cc(NS(=O)(=O)c3ccccc3)cc(C(=O)N3C[C@@H](C)O[C@@H](C)C3)c21,n,x,x,x,n,x
CCOc1ccc(/C=C/C(=O)c2ccccc2)cc1OC,u,-103,n,n,u,u
COc1cc(CN(C(=O)COc2ccc(Br)cc2)c2ccccn2)cc(OC)c1OC,16µM,x,x,x,16µM,x
CCCCS(=O)(=O)N[C@@H](Cc1ccc(OCCCCC2CCNCC2)cc1)C(=O)O,n,x,x,x,n,x
CCCc1cc(-c2n[nH]c(=S)n2CC(C)C)cs1,21µM,n,n,n,u,n
O=C(CSc1ncc(-c2ccccc2)[nH]1)Nc1ccc(Cl)cc1,u,x,x,x,21µM,x
CC1(C)CC(=O)C2=C(C1)Nc1cc3c(cc1C2c1ccc(F)cc1)OCO3 (stereo unspecified),u,n,n,n,u,n
Cc1noc(C)c1-c1nccc(NC2CC2)n1,n,x,x,x,n,x
COc1ccccc1NC(=O)c1oc2ccccc2c1NC(=O)c1cccc(OC)c1OC,5.8µM,x,x,x,5.8µM,x
C[C@H](CO)N1C[C@H](C)[C@H](CN(C)C(=O)Cc2ccncc2)Oc2ncc(Br)cc2C1=O,n,n,n,n,n,x
SMILES,TDP1 cell noCPT,IL-1B inflam inh,HT1080-NT tox,HT1080 IDH1KD tx,TDP1 cell CPT,ELG1 repair inh
Cc1cccc(N2CCN(C(=O)c3cn(C)c(=O)c4c3c3ccccc3n4C)CC2)c1C,22µM,u,u,18µM,22µM,23µM
CCOC(=O)c1c(NC(=O)COc2ccc(F)cc2)sc2c1CCC(C)C2 (stereo unspecified),u,x,x,x,n,x
COC(=O)[C@@]12C[C@@H](CC(=O)N3CCCCC3)C(=O)N(Cc3cccc4ccccc34)C1=CCC(C)(C)C2,u,n,u,u,u,x
COc1ccc(-n2nc3ccc(NC(=O)c4ccc(C#N)cc4F)cc3n2)cc1Cl,n,x,x,x,n,x
NC1=NCC2c3ccccc3Cc3ccccc3N12 (stereo unspecified),24µM,x,x,x,u,x
CC(C)c1nc(SCC(=O)Nc2nccs2)c2ccccc2n1,n,n,n,n,n,n
CSc1cccc(NC(=O)c2nnn(CC(=O)Nc3cc(C)cc(C)c3)c2N)c1,6.5µM,n,u,u,u,u
O=C(NCc1cccnc1)C1Cc2c(-c3ccc(Cl)cc3)ccnc2O1 (stereo unspecified),8.2µM,n,5.8µM,18µM,5.8µM,x
C[C@@H](C(=O)Nc1ccc2ccccc2c1)[C@H]1C[C@]1(C)[C@H](NC(=O)c1cnccn1)c1ccccc1,u,-52,n,n,u,n
Cc1cccc(N2CCN(C(=S)c3ccc4c(c3)OCO4)CC2)c1,5.8µM,n,n,u,6.5µM,x
Fc1ccccc1CNC(=S)Nc1cccc(C(F)(F)F)c1,23µM,-98,n,n,u,n
CCCC(=O)Nc1ccc2nc(SCC(=O)N3CCCC3)sc2c1,u,n,n,n,n,u
CC1(C)N=C(N)N=C(N)N1c1ccc(Cl)cc1,0.34µM,x,x,x,u,x
CCCc1[nH]n(-c2nc3ccccc3s2)c(=O)c1C=NCC(C)C,23µM,-58,n,n,u,u
CCN(c1ccccc1)S(=O)(=O)c1ccc(OC)c(NC(=O)Cc2ccccc2OC)c1,23.1µM,n,n[9.24 µM],n,23.1µM,n
O=C(O)c1ccc(CN2C[C@@H](CO)O[C@@H](n3cnc4c(NCc5ccco5)ncnc43)C2)cc1,n,n,n,n,n,x
CCOc1ccc(S(=O)(=O)N(C)c2ccc(OCC(=O)Nc3nc4ccccc4s3)cc2)cc1,9.2µM,n,n,6.5µM,12µM,u
Cc1cccc(NC(=O)Nc2nnc(N(C)Cc3ccccc3)s2)c1,u,x,x,x,14.6µM,x
Cc1ccc(NC(=S)Nc2ccc(Cl)c(Cl)c2)c(OC(F)F)c1,18.4µM,u,n,n,20.6µM,u
Cc1nn(Cc2cccc(C(=O)N3N=C(C(F)F)CC3(O)C(F)F)c2)c(C)c1[N+](=O)[O-] (stereo unspecified),u,n,n,u,u,u

# Bioassay records: PubChem, National Center for Advancing Translational Sciences (NCATS)
